GALK inhibitor – qHTS Assay for Inhibitors of Human Galactokinase (GALK): NCGC Sytravon Library Screen. P51570. recombinant GALK, Kinase-Glo ATP luminescence, 1 h. Potency, µM (doses to about 57.5 µM), without a hit: top-dose activity, negative = inhibition, actives largely listed as inhibitors. 44,000 tested, under 10 active;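 also: plate controls were full GALK reaction for no effect and reaction lacking GALK for full effect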
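Reactions with and without enzyme served as controls. GALK at 5 nM phosphorylates 100 uM galactose using 35 uM ATP (HEPES pH 8.0, Mg2+) for 1 h at RT, with luminescence read 10 min after adding Kinase-Glo Plus.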
GALC G270D act – A Novel Cell-Based Assay to Identify Small Molecules for B -Galactocerebrosidase | 145M-Twi-hGALC-G270D cells (Twitcher mouse brain line with human GALC G270D), HMU-beta-Gal fluorescence, 48 h | Potency, µM (series often up to 57.5 µM), usual class: activators | hit rate 0.1% among 45,000 | AID 1159614, 2016; also: potency is read from the fitted curve at half-maximal effect; 0% is about no effect; nearly all actives have a fitted effect of over 65% in size
Target sequence (P54803 whole entry G286D): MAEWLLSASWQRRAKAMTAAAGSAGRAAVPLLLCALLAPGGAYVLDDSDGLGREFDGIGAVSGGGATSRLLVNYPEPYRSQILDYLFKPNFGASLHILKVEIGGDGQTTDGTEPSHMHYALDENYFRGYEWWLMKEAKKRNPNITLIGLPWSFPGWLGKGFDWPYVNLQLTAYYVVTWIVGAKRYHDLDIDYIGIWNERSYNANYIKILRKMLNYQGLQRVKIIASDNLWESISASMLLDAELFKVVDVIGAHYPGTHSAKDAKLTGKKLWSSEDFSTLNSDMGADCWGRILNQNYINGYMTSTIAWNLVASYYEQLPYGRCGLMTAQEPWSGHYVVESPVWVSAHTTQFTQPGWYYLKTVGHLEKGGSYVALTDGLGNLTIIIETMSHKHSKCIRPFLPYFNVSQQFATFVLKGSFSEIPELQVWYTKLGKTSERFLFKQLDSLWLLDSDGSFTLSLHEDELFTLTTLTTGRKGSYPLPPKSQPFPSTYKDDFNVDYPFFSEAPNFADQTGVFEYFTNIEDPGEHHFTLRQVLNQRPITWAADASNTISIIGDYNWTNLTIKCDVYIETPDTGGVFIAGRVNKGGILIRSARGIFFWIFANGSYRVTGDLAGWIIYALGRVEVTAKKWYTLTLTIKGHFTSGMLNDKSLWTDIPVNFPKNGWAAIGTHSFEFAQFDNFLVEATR
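Fluorogenic HMU-b-Gal hydrolysis (0.1 mM final, pH 5.2 citrate-phosphate with 1 mg/mL sodium taurocholate; carbonate stop buffer) measures mutant GALC activity after compound treatment of live 145M-Twi Twitcher brain cells stably carrying human GALC-G270D, with wild-type GALC line alongside; activation sought.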
GPR32 ag – qHTS for Agonists of Human Resolvin D1 Receptor DRV1 | Probable G-protein coupled receptor 32 (Homo sapiens), O75388 | CHO-K1 GPR32 beta-arrestin PathHunter luminescence, 90 min; zero percent set by DMSO-only wells | activation, % at 76.9 µM | hit rate 2.5% among 48,000 | AID 1346428, 2018;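 active = activation of at least 60% and not above a set upper limit, about 1 call in 100 departs from these limits; inconclusive = activation of 40% to 60%, or above that upper limit; inactive = activation under 40%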; also: 0% is about no effect
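Using DMSO wells as EC0, agonist-induced signal was taken as chemiluminescence from beta-Gal reconstituted upon beta-arrestin recruitment to GPR32 in CHO-K1 cells after 90 min compound treatment.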
TSG101-PTAP inh – qHTS Validation Assay for Inhibitors of HIV-1 Budding by Blocking the Interaction of PTAP/TSG101: Sytravon Library Screen; Tumor susceptibility gene 101 protein (Homo sapiens), Q99816; Fluorescence polarization, FITC-PTAP peptide/Tsg101, 20 min; Potency, µM (highest dose often 115 µM), usual class: inhibitors; 44,000 tested, under 10 active; also: potency is read from the fitted curve at half-maximal effect; 0% is about no effect
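Compounds pinned into 10 uM Tsg101 binding domain, then 50 nM FITC-PTAP peptide added in pH 7.5 HEPES buffer; FP read after 20 min, room temperature. Total S+P intensity flags fluorescent compounds; active cut-off <25 µM, efficacy <60%.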
B2AR arrestin ag – qHTS assay of beta-arrestin-biased ligands of beta2-adrenergic receptor: NCGC Sytravon Library Screen; Beta-2 adrenergic receptor (Homo sapiens), P07550; HTLA Tango cells, beta-arrestin recruitment, luciferase luminescence, 18 h; Potency, µM (titrated, usually from 46.1 µM), hits mostly activators; 44,000 tested, under 10 active;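 also: potency is read from the fitted curve at half-maximal effect; 0% = DMSO and full agonism = EC100 isoproterenol or metaproterenol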
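Tango cells expressing recombinant beta2-AR and beta-arrestin were treated with compounds (up to 46 microM titration) in DMEM with 1% FBS for 18 hr at 37 degrees C. Beta-arrestin recruitment drove tTA-dependent luciferase, read by luminescence; curves were fitted and classed.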
FH mod – Identification of activators of human fumarate hydratase by quantitative high-throughput screening; FH coupled MDH/diaphorase resazurin fluorescence, 15 min; Potency, µM (series often up to 79.9 µM), for the others: at the top dose activity change, negative = inhibition, hits mostly inhibitors; hit rate 0.22% among 54,000; AID 1347055, 2019; also: potency is read from the fitted curve at half-maximal effect; % is scaled to controls: 0 for no effect and ±100 for the full control effect; the screen sought activators but most active calls are inhibition curves; nearly all actives have a fitted effect of over 45% in size
Active calls of the source: *; i = inactive; ? = inconclusive; / = no result shown; ! = not active in a repeat; [ ] = dose if it differs, or a comment. In the library only some 2.8% were active in any assay of this set; here they are far more common. Unless noted, calls follow the shape of the dose curve; as a rule, active = well fitted curve in the direction sought with a large enough effect; inconclusive = small, poorly fitted or top-dose-only effect, or another doubt; inactive = no such curve, though single readings can be large; an effect the other way counts as inactive or inconclusive.

SMILES	GALK inhibitor	GALC G270D act	GPR32 ag	TSG101-PTAP inh	B2AR arrestin ag	FH mod
Cc1cc(C)c(NC(=O)CSc2nc3ccccc3c3nc(CCn4cncc4C)nn23)c(C)c1	-0.6%	i	14.8	i	i	-0.4%
CC(C)(C)C(=O)OCc1cc(=O)n2nc(C3CCCCC3)sc2n1	4.8%	i	79.1*	i	i	5.9%
CC1CCC23COC(=O)C2=CC(O)CC3C1(C)CCc1ccoc1 (centres undefined)	/	/	/	/	/	7.1%[53.3 µM]
CCCN1C[C@H](CSC)C[C@@H]2c3cccc4[nH]cc(c34)C[C@H]21	/	i	79.4*!	/	/	0.4%
COC(=O)C[C@H]1C(C)(C)[C@H](OC(=O)C(C)C)C2CC3=C4CC(=O)O[C@@H](c5ccoc5)[C@]4(C)CCC3[C@@]1(C)C2=O (some centres undefined)	/	/	/	/	/	0.3%[53.3 µM]
C=Cc1ccc(Cn2c(C(=O)O)c(CNCCc3ccco3)c3ccc(C)cc32)cc1	0.0%	i	88.5*	i	i	-11.8%
CSc1ccc(-c2nc3cccc(C)n3c2Nc2ccc(Cl)cc2)cc1	7.4%	i	-2.3	i	i	-27.8%
COc1ccc(Cn2ccc3nc(C)c(C(=O)NCc4ccc(C)cc4)cc3c2=O)cc1	1.9%	i	40.8	i	i	1.8%
Cc1cccc(C(=O)Nc2ccc(-c3nc4cc(C(C)C)ccc4o3)cc2)c1	-1.8%	i	19.3	i	i	-6.7%
COc1ccc(Cn2ccc3nc(C)c(C(=O)NCc4ccc(F)cc4)cc3c2=O)cc1	-2.2%	i	62.5*	i	i	-14.6%
c1ccc(Cn2c(-c3ccc(OCC(C4CCNCC4)n4c(-c5ccccc5)nc5ccccc54)cc3)nc3ccccc32)cc1 (centres undefined)	/	/	/	/	/	4.8%
C=C1C(=O)OC2/C=C(\CO)CC/C=C(\C=O)C(OC)C(OC(=O)C(C)CC)C12 (centres undefined)	/	/	/	/	/	-4.8%[53.3 µM]
COc1ccc(Cn2c(C(=O)O)c(CNCCc3ccco3)c3ccc(C)cc32)cc1	-1.4%	i	103.9*	i	i	-18.8%
NS(=O)(=O)c1ccc(CCNC(=O)c2nc(SCc3ccccc3F)ncc2Cl)cc1	-1.1%	i	82.6*	i	i	6.2%
O=C(CC1N=C2c3ccccc3N=C(SCc3ccc(Cl)cc3)N2C1=O)NCCc1ccccc1 (centres undefined)	-1.3%	i	73.8*	i	i	?
Cc1cc(-n2c(C)nc3ccccc3c2=O)ccc1NC(=O)c1cccc([N+](=O)[O-])c1C	-5.8%	i	14.5	i	i	-9.0%
Cc1ccccc1CCNC(=O)c1cc2ccccn2n1	0.7%	/	32.3	i	i	/
COc1ccc(Cn2c(C(=O)O)c(CNCCc3cc(OC)ccc3OC)c3ccc(C)cc32)cc1	?	i	106.0*	i	i	-36.6%
COc1ccc2c(CNCCc3ccco3)c(C(=O)O)n(Cc3ccccc3)c2c1	3.4%	i	-7.0	i	i	-32.8%
COc1ccnc2[nH]cc(C(=O)C(=O)N3CCN(C(=O)c4ccccc4)CC3C)c12 (centres undefined)	/	/	/	/	/	3.2%
COc1ccc(C(=O)NCC(c2cccs2)S(=O)(=O)c2cccs2)cc1 (centres undefined)	-1.2%	i	83.0*	i	i	-1.5%
Cc1ccc2nc3c(c(Nc4ccc(C)c(C)c4)c2c1)CCC3	-1.9%	i	101.0*	i	i	-10.0%
O=c1cc(-c2ccccc2)oc2ccc(O)cc12	/	/	/	/	/	-11.5%
CCOc1cccc(C(=O)Nc2ccc3oc(-c4cccnc4)nc3c2)c1	3.0%	i	106.6*	i	i	-5.0%
CC(=O)OCC(=O)O[C@@H]1[C@H]2[C@@H](OC(=O)c3ccccc3)[C@@H](C)C[C@]2(O)[C@H](OC(C)=O)C2(C)[C@H]3CC(C)(C)C(=O)[C@@H]3CC1(OC(C)=O)[C@@H]2OC(C)=O (some centres undefined)	/	/	/	/	/	19.5%[20.6 µM]
SMILES	GALK inhibitor	GALC G270D act	GPR32 ag	TSG101-PTAP inh	B2AR arrestin ag	FH mod
Cc1ccc(CCNC(=O)c2cc3ccccn3n2)cc1	4.2%	/	111.0*	i	i	/
N#Cc1c(-n2ncnc2-c2cccc(Br)c2)sc2c1CCCCC2	-2.1%	i	13.1	i	i	-10.1%
Cc1nn(Cc2ccccc2Cl)c(C)c1NC(=O)c1cc(C(C)C)on1	0.0%	/	86.1*	i	i	/
O=C(Nc1ccn(Cc2c(F)cccc2C(F)(F)F)n1)c1c(F)cccc1F	/	/	/	/	/	-0.3%[20.6 µM]
O=C(O)COc1ccccc1C1Nc2ccccc2-c2nnc(SCc3ccc(Cl)cc3)nc2O1 (centres undefined)	-1.5%	i	107.9*	i	i	-17.2%
O=C(CCNS(=O)(=O)c1ccc2c(c1)CCN2C(=O)C1CC1)N1CCN(c2cccc(Cl)c2)CC1	2.2%	i	60.6*	i	i	-10.6%
CCn1c(=O)cc(OCC(=O)NCc2ccccc2OC)c2ccccc21	8.3%	i	118.0*	i	i	-13.8%
COc1ccc(CNC(=O)c2ccc(CS(=O)(=O)c3ccc(OC)cc3)o2)cc1	-0.7%	i	-10.5	i	i	-9.7%
COc1ccc(Cl)cc1NC(=O)c1sc2nc(-c3ccc(OC)c(OC)c3)ccc2c1N	2.2%	11.2µM*	8.6	i	i	-3.2%
C[C@@H]1O[C@@H](OC[C@H]2O[C@@H](Oc3cc(O)cc4c3C(=O)C(O)(Cc3ccc(O)cc3)O4)[C@H](O)[C@@H](O)[C@@H]2O)[C@H](O)[C@H](O)[C@H]1O (some centres undefined)	/	/	/	/	/	0.5%[20.6 µM]
CC(=O)O[C@@H]1[C@@H](O)[C@H](O[C@@H]2[C@@H](O)[C@@H](O)[C@H](O[C@H]3[C@H](O[C@H]4[C@H](O[C@H]5CC[C@@]6(C)C(CC[C@]7(C)C6CC=C6[C@@H]8CC(C)(C)CC[C@]8(C(=O)O)CC[C@]67C)[C@]5(C)CO)O[C@H](CO)[C@@H](O)[C@@H]4O)OC[C@@H](O)[C@@H]3O)O[C@H]2C)OC[C@H]1O (some centres undefined)	/	/	/	/	/	2.8%[20.6 µM]
CCC(C(=O)OCc1cc(=O)n2nc(CCOC)sc2n1)c1ccccc1 (centres undefined)	0.7%	i	-13.3	i	i	?
COc1ccccc1N(CC(=O)NCCSCc1ccccc1Cl)S(C)(=O)=O	0.3%	i	21.1	i	i	1.6%
CCOc1ccc(C(=O)Nc2ccc(-c3nc4cc(C(C)C)ccc4o3)cc2)cc1Cl	-0.2%	i	84.0*	i	i	14.7%
